Laboratory results reported in article PMC13494018.

B1: d6r1_design_ppi_30_dldesign_0_cycle0_af2pred (protein)
chain: EKEEIIKKAKELKEQAEKVLAEDVSPLAKKVAEQAIKHAEKAIEAAKAGDLEEAKAHLSSAEAFVLGLTR
B2: d6r1_design_ppi_2_dldesign_0_cycle1_af2pred (protein)
chain: AEAKKKAIEDAEGAAEAAKKFLDLFKEAFPEAKETIAALQAKVEAAKKAAEKARKEGADVATAQAVLDQARAVQVDIINALNEATRS
B3: d6r1_design_ppi_3_dldesign_0_cycle0_af2pred (protein)
chain: EEELARAAEAARRQAEVAEALAEQAAAADPANQPLADEARRLAERARELAERGATVEEIREALLEVSRAAARAAAALNAAVAA
B4: d6r1_design_ppi_232_dldesign_0_cycle0_af2pred (protein)
chain: AEEFAEEAKKELEEIEKMIKEGEARADGEQIAVEAIEKAGEALKKAKEFKKKDPKVGEEAAKEFLKAINEATKAANAKAAAA
B5: d6r1_design_ppi_463_dldesign_0_cycle1_af2pred (protein)
chain: GPFEAAYAEALAEVEAEIAALKAEAEKVAAAGKKTGKTAEAAAKAEELKAKAAELEAQKESIAAQRAFRRLAAQTAAQAAAA
B6: d6r1_design_ppi_229_dldesign_0_cycle0_af2pred (protein)
chain: EEARELARRTAEEAEELIKKALPEEDRELAELAGDLVRAGAEAATTNPAQGRAAFRTAAGILRSAGAEEAAEEVERRMEEMLRRIA
B7: d6r1_design_ppi_377_dldesign_0_cycle1_af2pred (protein)
chain: MEDEELAEKIRERAKEAIAQIRASSPEQAALLAGTLVAEFGEWARSGTPEVAAVAHEEMNRVTGEAAKVIA
B8: d6r1_design_ppi_583_dldesign_0_cycle1_af2pred (protein)
chain: MNIEELTALAEEHEAKAKALAAAGAPAIEVVSAATLAVRYYNEAAKLLAKIDPAKAKEYTAKAEAIRAAAAAYIRAQLARSAAA
B9: d6r1_design_ppi_377_dldesign_0_cycle0_af2pred (protein)
chain: EEERRRAEELRRRAEEAIERIRASTPEEAARIAGELVAWLGEEARAGTPELAEEARREMARVTREAARVLA
B10: d6r1_design_ppi_381_dldesign_0_cycle1_af2pred (protein)
chain: DEARAIIVSSLSEAAALDPAVAPLAMRAAALSINPATAAAAMAEAIAAMRAAGATVPEVAALADRAEAAA
B11: d6r1_design_ppi_617_dldesign_0_cycle0_af2pred (protein)
chain: AAARAQALLNEALALLFEAAARSRDGAPILRAASLAAQGFLTGEAAPEALAYIEAVAKEHPEVRELILEAARLFAEAAAL
B12: d6r1_design_ppi_13_dldesign_0_cycle1_af2pred (protein)
chain: AAEAKAAEKAARAELAKLRAVAAANPVHGGEILLAVARAAAEVNRLIAKGLAGTPEEAKAAAEAAKAAVAKARAEAAALA
B13: d6r1_design_ppi_198_dldesign_0_cycle1_af2pred (protein)
chain: GEAEKVEKAKEKAAEKINEALALASKGAIEGDVEKVKEAKEILKEAVKEAKAVSPEAAKYAEELAKKAEEIIEAMEKSAKAAA
B14: d6r1_design_ppi_251_dldesign_0_cycle0_af2pred (protein)
chain: DAARALLLRTAENAAQMLRLLGVDEATAEAVLARLTAAAAAGPAAFAAAARAAAAELEAQPSLNARTAGAALRTAAATAEAEIAAL
B15: d6r1_design_ppi_398_dldesign_0_cycle0_af2pred (protein)
chain: STAASLATGARVIANLFERAIEAAADPATRAEAEGLARSAAEIGALIGPELAAIAEAGLAAIGDLAAMRAELERVRALAAAA
B16: d6r1_design_ppi_575_dldesign_0_cycle0_af2pred (protein)
chain: SAEEEAAKEEAKAVLAQAEAILEQAKALAAQQPWAAGIAALARTAIRLAKESLEKGLELLPDAKALTEAAAGIVAAA
B17: d6r1_design_ppi_518_dldesign_0_cycle0_af2pred (protein)
chain: SAATLAQYNQLSGQASRLLMQAAQTGSVELAQQALQYAQQALQLAQQASANNAEGAKQLLEIAQATLAAVQ
B18: d6r1_design_ppi_270_dldesign_0_cycle1_af2pred (protein)
chain: EEEKREAAREITERAIEEIRAAAERAAAAGQPGAGVEAGMKIGAEAVRRVREKGTEELAEEAARRMNAALAEAIRAAMALAR
B19: d6r1_design_ppi_51_dldesign_0_cycle0_af2pred (protein)
chain: ALAEAQKQLAQARALVLGAEAAVEHAERSSPEEGRRALAAARDLIAQAKEKAKAAAKHPETKAEAEKLLKEAEKLEARAAAVEAAL
B20: d6r1_design_ppi_82_dldesign_0_cycle1_af2pred (protein)
chain: AAATQQQLTQAVRDALLARVAAVAADPSQAELLRRVTRSAVLMMGALEGLEGARAFAERAIAAAAAVGPEAAAAVREGAREGLEEYAA
B21: d6r1_design_ppi_373_dldesign_0_cycle1_af2pred (protein)
chain: EKEELIKKAKEALEKAKKAAKEAAADPELAKKAKKLAEEAKKAVEKAKKSGKEEAKKLAEKAKAAAAKAEAYALLAQGRAAA
B22: d6r1_design_ppi_62_dldesign_0_cycle0_af2pred (protein)
chain: VEEARALAESAEQAAEAGSYLLAALNLERAVRLAEELARRGEGLEEVRRIAERVAEVAKRVAESPEVRERAEEILRRAKRIIEEI
B23: d6r1_design_ppi_617_dldesign_0_cycle1_af2pred (protein)
chain: AAAQAQQLMNEALALLFEAARKAPDPSEILRAASKAAQGHLSGSLAEEALAYIREVAEKYPEVAELINEAAELYAQAAKL
B24: d6r1_design_ppi_484_dldesign_0_cycle1_af2pred (protein)
chain: GEEAERESKEALERVRELLRRLNELAAQRAAHPAELRATAAALVEAGKEALANPNASEEAKQLGAFGVTLGQTVLAALDAAAA
B25: d6r1_design_ppi_138_dldesign_0_cycle1_af2pred (protein)
chain: GKKKEEAEKLIKEAKEVKEKAEEAAKLAKELGNEEAAKAAQKAIEEAEKAIEAAKEGKLEEARLHLAKAKGYLLRAQGLIANKLAAA
B26: d6r1_design_ppi_239_dldesign_0_cycle1_af2pred (protein)
chain: DKAVLEEAEKVFKEALAVAEEIVAEGAKNPAYAAFAKAFAKQLKAQLAEAKKLTPEEALKAAKKLLDAAKQALKLVSE
B27: d6r1_design_ppi_478_dldesign_0_cycle1_af2pred (protein)
chain: AAARAAAQQLLMEVAEELIKLGAKEAARLALRAIGLLLSDPAQGVAAAKEAAKKAKEEAPENGEELAKKLEEAAKLAAA
B28: d6r1_design_ppi_197_dldesign_0_cycle0_af2pred (protein)
chain: AAELAALEAEFRDQLEVARQAARFSPASAAAFLAGVAASLRRRLPPALGAAFAARADAAAAAARLLGEDPAAGEALFAAVLA
B29: d6r1_design_ppi_311_dldesign_0_cycle1_af2pred (protein)
chain: MTPEEVAARAAELLAWLRAQAALDPEMAALGAAGLELVLAHSPELAARAVRQLERARRMPPADALRVGALIAQAYAAQVERARA
B30: d6r1_design_ppi_593_dldesign_0_cycle1_af2pred (protein)
chain: SKNVELAEKAQEVVKRAKEVGKLVPEKAEEIISTSNQALAYALNPHTVAKGEKLLEEATKLVEEAEKEAK
B31: d6r1_design_ppi_463_dldesign_0_cycle0_af2pred (protein)
chain: GLIEELLAEARAEVEAEIAARREEARRLAAEGEESEDTEEKRARAEELLAEAAEREAQADSIAAQAAFRRAAELTRQLAAAA
B32: d6r1_design_ppi_243_dldesign_0_cycle1_af2pred (protein)
chain: AEAVARAARDARAQIELAEALLKQGLAAAKTDPAQALLAYNAALAAARSAVRIAARAPEVLEEARAALAAVEAAKAKVQAQAA
B33: d6r1_design_ppi_468_dldesign_0_cycle1_af2pred (protein)
chain: AQAALDAAIAAARAAAALAREAGDDTAAAFFESAALVLEGGPANMPLAIRLTEAGIRSARARLDPATAAKVAALGEAAIAAARAAAAA
B34: d6r1_design_ppi_11_dldesign_0_cycle1_af2pred (protein)
chain: EMEKAQKELLEAANKAMTTLFKAAAAASAKGDNATAGQLVEAAGEVSKLAKEAVKKSPEAMKEAAKKLKEAAAAGAKLGAA
B35: d6r1_design_ppi_222_dldesign_0_cycle1_af2pred (protein)
chain: SAEAAALKEEAEKLGKEALAAAEELKKVDPEKGERLKSQIKGLELQAISSYDLAAVNPAALATAKKAREQLEKLGREAKEAV
B36: d6r1_design_ppi_203_dldesign_0_cycle1_af2pred (protein)
chain: AQEQVVKEAQQLLLAASQAISKALVRAAQGTLQQADIEAAQKLIEAAAKAAEKAPPEAKARLNKGVEGLKELLEGALQTAKLAK
B37: d6r1_design_ppi_397_dldesign_0_cycle1_af2pred (protein)
chain: GEEEEEKKRKEEIKKAIKEAAEKAKEAGPAETRPEIEAAEKLALEDPKAGMNRLLAIGAREPATAPYLVEGAEKVSALLKS
B38: d6r1_design_ppi_575_dldesign_0_cycle1_af2pred (protein)
chain: GAALAAQRAEAREVLARARAIEAQAQALAATQPAAAGIGSLARQAIELASRSLEEGLELLPSARALVEVAAGIVAAA

What follows are binders tested against CD276, Q5ZPR3.
Sequence of CD276, Q5ZPR3 (Q5ZPR3 whole entry): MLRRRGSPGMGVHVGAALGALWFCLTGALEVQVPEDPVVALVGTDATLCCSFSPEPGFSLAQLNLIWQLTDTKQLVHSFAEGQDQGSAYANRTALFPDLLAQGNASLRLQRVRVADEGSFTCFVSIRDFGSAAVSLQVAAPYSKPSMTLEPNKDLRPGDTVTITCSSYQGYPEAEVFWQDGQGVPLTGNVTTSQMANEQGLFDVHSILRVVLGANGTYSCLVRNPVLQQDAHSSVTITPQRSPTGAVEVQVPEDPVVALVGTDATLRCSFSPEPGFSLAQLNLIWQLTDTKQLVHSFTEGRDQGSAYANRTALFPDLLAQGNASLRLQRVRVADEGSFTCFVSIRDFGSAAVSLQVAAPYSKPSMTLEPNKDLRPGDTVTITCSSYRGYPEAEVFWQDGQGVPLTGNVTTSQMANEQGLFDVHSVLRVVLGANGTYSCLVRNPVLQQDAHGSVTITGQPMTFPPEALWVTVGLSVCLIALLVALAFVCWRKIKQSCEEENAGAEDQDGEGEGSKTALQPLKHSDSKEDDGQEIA

Binding in a display sort, inactive:
B1 not found
B2 not found
B3 not found
B4 not found
B5 not found
B6 not found
B7 not found
B8 not found
B9 not found
B10 not found
B11 not found
B12 not found
B13 not found
B14 not found
B15 not found
B16 not found
B17 not found
B18 not found
B19 not found
B20 not found
B21 not found
B22 not found
B23 not found
B24 not found
B25 not found
B26 not found
B27 not found
B28 not found
B29 not found
B30 not found
B31 not found
B32 not found
B33 not found
B34 not found
B35 not found
B36 not found
B37 not found
B38 not found
